Our source for the cytotoxicity call values is the antibiotic and cytotoxicity screens of Wong et al. (2023).

The whole screen tested about 39,000 compounds, of which about 3,300 (8.5%) were called active. This is one part of a sample in which actives are shown more often than they occur.

The assay has as its system HepG2. The assay can be described thus: cytotoxicity call (relative viability < 0.9). To be noted: 10 µM.
With `O=[N+]([O-])c1ccc(/C=C/CN(C/C=C/c2ccc([N+](=O)[O-])cc2)CCNS(=O)(=O)c2cccc3cnccc23)cc1`, the cytotoxicity call is “inactive”.
In the case of `C[C@@H]1CN([C@H](C)CO)C(=O)Cc2cc(NC(=O)C3CCCCC3)ccc2O[C@H]1CN(C)Cc1ccc(-c2ccccc2)cc1` it was “inactive”.
Regarding `C[C@@H]1CN([C@@H](C)CO)C(=O)Cc2cc(NC(=O)Nc3ccc(C(F)(F)F)cc3)ccc2O[C@@H]1CN(C)Cc1ccc(C(=O)Nc2ccccc2N)cc1`, the cytotoxicity call was “active”.
In the case of `N#C/C(=C\c1cccs1)c1csc2ccc(Cl)cc12` it was “inactive”; in that of `C[C@@H]1CN([C@H](C)CO)C(=O)c2cc(NS(=O)(=O)c3ccc(Cl)cc3)ccc2O[C@H]1CN(C)Cc1ccc(C(F)(F)F)cc1`, “inactive”.
As for `O=C(C[C@@H]1CC[C@@H]2[C@H](COC[C@@H](O)CN2C(=O)C2CC2)O1)NCc1ccncc1`, the entry is “inactive”; as for `C[C@H]1CN([C@@H](C)CO)S(=O)(=O)c2ccc(C#Cc3ccncc3)cc2O[C@H]1CN(C)C(=O)C1CCC1`, “inactive”.
In the case of `C[C@H]1CN([C@@H](C)CO)C(=O)c2cc(NC(=O)Nc3cccc4ccccc34)ccc2O[C@@H]1CN(C)C(=O)Nc1ccc(F)cc1` it was “inactive”.
In the case of `COc1cc2c(cc1OC)-c1c(oc3cc4c(cc3c1=O)CCO4)CO2`, the cytotoxicity call is “inactive”.
In the case of `C[C@H](CO)N1C[C@H](C)[C@H](CN(C)C(=O)Nc2cccc3ccccc23)Oc2ccc(NC(=O)Nc3ccc(F)cc3)cc2CC1=O` it was “inactive”; in that of `O=C(C[C@@H]1CC[C@@H]2[C@H](COC[C@H](O)CN2C(=O)Nc2cccc(F)c2)O1)NCCCN1CCOCC1`, “inactive”; in that of `Cc1nc2ccc([N+](=O)[O-])cc2s1`, “inactive”.
As for `C[C@H](CO)N1C[C@H](C)[C@@H](CN(C)C(=O)c2ccncc2)Oc2ncc(C#CC3CCCCC3)cc2C1=O`, the entry is “inactive”.
As for `C[C@H]1CCCCO[C@@H](CN(C)S(=O)(=O)c2cccs2)[C@@H](C)CN([C@@H](C)CO)C(=O)c2cc(NC(=O)Nc3ccc(F)cc3)ccc2O1`, the cytotoxicity call is “active”.
On to `C[C@H]1CN([C@@H](C)CO)C(=O)c2cc(NC(=O)Nc3ccc4c(c3)OCO4)ccc2O[C@H]1CN(C)Cc1ccc(C(F)(F)F)cc1`, for which the cytotoxicity call was “inactive”.
On to `COc1ccc(S(=O)(=O)Nc2ccc3c(c2)C(=O)N([C@H](C)CO)C[C@H](C)[C@@H](CN(C)S(=O)(=O)c2ccccc2)O3)cc1`, for which the cytotoxicity call is “inactive”.
As for `O=C(C[C@@H]1C[C@@H]2c3cc(NS(=O)(=O)c4ccccc4)ccc3O[C@@H]2[C@@H](CO)O1)NC1CCCCC1`, the entry is “inactive”; as for `COC(=O)[C@H]1[C@H](CO)[C@H]2Cn3c(cccc3=O)[C@H]2N1C(=O)C1CC1`, “inactive”; as for `C1=C(c2ccccc2)CC(c2ccccc2)=NN=C1c1ccccc1`, “inactive”.
As for `COc1ccc(NC(=O)Nc2ccc3c(c2)CC(=O)N([C@H](C)CO)C[C@H](C)[C@H](CN(C)Cc2ccc(Cl)c(Cl)c2)O3)cc1`, the entry is “active”.
As for `CN(C)CC(=O)Nc1ccc2c(c1)C(=O)N(C)[C@H]1CC[C@H](CC(=O)Nc3cccc(Cl)c3)O[C@@H]1CO2`, the entry is “inactive”; as for `O=C(O)c1cc(O)c2c(O)c3c(O[C@H]4O[C@H](CO)[C@@H](O)[C@H](O)[C@H]4O)cccc3c(-c3c4cc(C(=O)O)cc(O)c4c(O)c4c(O[C@H]5O[C@H](CO)[C@@H](O)[C@H](O)[C@H]5O)cccc34)c2c1`, “active”; as for `COc1ccc(S(=O)(=O)N(C)C[C@@H]2Oc3ccc(NC(=O)Cc4ccccc4)cc3CC(=O)N([C@H](C)CO)C[C@H]2C)cc1`, “inactive”.
As to `C[C@@H]1CCCCO[C@@H](CN(C)C(=O)Nc2cccc3ccccc23)[C@H](C)CN([C@H](C)CO)C(=O)c2cc(NC(=O)Cc3ccccc3)ccc2O1`, the cytotoxicity call is “inactive”.
As for `COc1ccc(NC(=O)Nc2ccc3c(c2)CC(=O)N([C@H](C)CO)C[C@@H](C)[C@@H](CN(C)Cc2ccc(C(F)(F)F)cc2)O3)cc1`, the entry is “active”.
As for `Cc1ccc(S(=O)(=O)Nc2ccc3c(c2)C(=O)N([C@@H](C)CO)C[C@H](C)[C@@H](CN(C)Cc2ccc(Cl)c(Cl)c2)OCCCC[C@@H](C)O3)cc1`, the entry is “active”; as for `C[C@@H](O)CC1=C[C@H]([C@@H](C)O)OC1=O`, “inactive”.
As for `C[C@H](CO)N1C[C@H](C)[C@H](CN(C)C(=O)Nc2ccc3c(c2)OCO3)Oc2cc(C#Cc3ccncc3)ccc2S1(=O)=O`, the entry is “inactive”.
In the case of `C[C@@H]1CN([C@@H](C)CO)C(=O)c2cc(-c3ccc(C#N)cc3)cnc2O[C@H]1CN(C)C(=O)Nc1ccc(C(F)(F)F)cc1`, the cytotoxicity call was “inactive”.
In the case of `Cc1ccc(S[C@]2(C(=O)NCCN3CCOCC3)CC(=O)N(Cc3cc(C(F)(F)F)cc(C(F)(F)F)c3)[C@@H]2c2ccc(CO)cc2I)cc1` it was “inactive”.
As for `Cc1noc(C)c1S(=O)(=O)N(C)C[C@@H]1OCCCC[C@@H](C)Oc2ccc(NC(=O)Nc3ccc(C(F)(F)F)cc3)cc2C(=O)N([C@H](C)CO)C[C@H]1C`, the entry is “inactive”.
As for `Cl.Cl.O=C1c2c(O)ccc(O)c2C(=O)c2c(NCCNCCO)ccc(NCCNCCO)c21`, the entry is “active”; as for `C[C@H](CO)N1C[C@H](C)[C@@H](CN(C)Cc2ccc(C(=O)Nc3ccccc3N)cc2)OCc2cnnn2CCCC1=O`, “inactive”.
In the case of `COc1ccc(COC[C@]23NC(=O)N[C@H](c4ccccc4O2)[C@H]3COC(=O)NCCCCCC(=O)NO)cc1`, the cytotoxicity call is “inactive”.
Consider `C[C@@H]1CCCCO[C@H](CN(C)C(=O)Nc2ccc(C(F)(F)F)cc2)[C@H](C)CN([C@@H](C)CO)C(=O)c2cc(NS(=O)(=O)c3cccs3)ccc2O1`, for which the cytotoxicity call is “inactive”.
In the case of `O=C(NC1CCCCC1)[C@@H]1C(c2ccc(Cl)cc2)=C(S(=O)(=O)c2ccccc2)C(=O)N1Cc1ccc(-c2ccccc2)cc1` it was “inactive”.
In the case of `C[C@@H]1CCCCO[C@@H](CN(C)Cc2ccc(C(F)(F)F)cc2)[C@H](C)CN([C@@H](C)CO)C(=O)c2cc(NC(=O)CCC(F)(F)F)ccc2O1` it was “active”; in that of `CN(C)CC(=O)N[C@H]1CC[C@H](CCNS(=O)(=O)c2ccccc2)O[C@@H]1CO`, “inactive”.
As for `COc1ccc(S(=O)(=O)Nc2ccc3c(c2)C(=O)N([C@@H](C)CO)C[C@H](C)[C@H](CN(C)C(=O)Nc2cccc4ccccc24)OCCCC[C@H](C)O3)cc1`, the entry is “active”.
For the compound `Cc1noc(C)c1S(=O)(=O)N(C)C[C@H]1OCc2cn(nn2)CCCC(=O)N([C@H](C)CO)C[C@@H]1C`, the cytotoxicity call is “inactive”.
In the case of `C[C@@H]1CN([C@@H](C)CO)C(=O)c2c(c3ccccc3n2C)-c2ccccc2CO[C@@H]1CN(C)C(=O)Nc1ccc(F)cc1` it was “inactive”; in that of `COc1ccc2c3c(n(c2c1)C)[C@H](CO)N(C[C@]13CN(CC2CCOCC2)C1)C(=O)Cc1ccccn1`, “inactive”.
With `COc1ccccc1S(=O)(=O)N(C)C[C@@H]1Oc2cc(C#CCC(C)C)ccc2S(=O)(=O)N([C@H](C)CO)C[C@@H]1C`, the cytotoxicity call is “active”.
As for `CC(C)NC(=O)N(C)C[C@@H]1OCCCC[C@@H](C)Oc2ccc(NC(=O)Nc3ccccc3)cc2C(=O)N([C@H](C)CO)C[C@@H]1C`, the entry is “inactive”.
In the case of `C[C@@H]1CN([C@@H](C)CO)S(=O)(=O)c2ccc(C#Cc3ccccc3)cc2O[C@H]1CN(C)S(C)(=O)=O` it was “inactive”; in that of `COc1ccc2c3c([nH]c2c1)[C@@H](CO)N(C[C@]13CCN(CC1)Cc1cc(ccc1F)F)C(=O)Nc1ccc(cc1)F`, “inactive”.
As for `CC(C)(C)NCC(O)COc1ccccc1C1CCCC1.O=S(=O)(O)O` (stereo not drawn), the entry is “active”; as for `CNCc1cc2ccccc2s1`, “inactive”.
Turning to `C[C@@H]1CCCCO[C@H](CN(C)Cc2ccc(C(=O)O)cc2)[C@H](C)CN([C@@H](C)CO)C(=O)c2cc(NC(=O)NC3CCCCC3)ccc2O1`, the cytotoxicity call is “inactive”.
Regarding `CC(C)[C@@H](N)C(=O)O`, the cytotoxicity call was “inactive”.
In the case of `Cc1c2oc3c(C)ccc(C(=O)OC(C)C4NC(=O)C(C(C)C)N(C)C(=O)CN(C)C(=O)C5CCCN5C(=O)C(C(C)C)NC4=O)c3nc-2c(C(=O)OC(C)C2NC(=O)C(C(C)C)N(C)C(=O)CN(C)C(=O)C3CCCN3C(=O)C(C(C)C)NC2=O)c(N)c1=O` (stereo not drawn) it was “active”; in that of `Cc1noc(C)c1S(=O)(=O)Nc1ccc2c(c1)C(=O)N([C@H](C)CO)C[C@H](C)[C@H](CN(C)C(=O)Nc1ccc(C(F)(F)F)cc1)OCCCC[C@@H](C)O2`, “inactive”.
In the case of `C[C@@H]1CCCCO[C@@H](CN(C)CC2CCCCC2)[C@H](C)CN([C@H](C)CO)C(=O)c2cc(NC(=O)Nc3ccc4c(c3)OCO4)ccc2O1` it was “inactive”; in that of `Cl.Cl.OCCOCCN1CCN(C(c2ccccc2)c2ccc(Cl)cc2)CC1` (stereo not drawn), “inactive”.
In the case of `Cc1ccc(S(=O)(=O)N(C)C[C@H]2OCCCC[C@H](C)Oc3ccc(NS(=O)(=O)c4ccc(F)cc4)cc3C(=O)N([C@@H](C)CO)C[C@H]2C)cc1` it was “inactive”; in that of `COc1ccc(S(=O)(=O)N(C)C[C@@H]2Oc3ccc(NS(=O)(=O)c4cccs4)cc3C(=O)N([C@H](C)CO)C[C@H]2C)cc1`, “inactive”; in that of `O=C(NCC1CC1)[C@@H]1[C@@H](CO)[C@@H]2Cn3c(cccc3=O)[C@H]1N2C(=O)c1cccnc1`, “inactive”.
With `CCCC(=O)N(CCc1c[nH]c2ccccc12)[C@@H]1CC(C(=O)NCCO)=C[C@H](Oc2c(I)cc(CO)cc2OC)[C@H]1O`, the cytotoxicity call was “inactive”.
In the case of `COc1ccc(S(=O)(=O)N(C)C[C@@H]2Oc3c(NC(=O)Nc4c(C)noc4C)cccc3C(=O)N([C@H](C)CO)C[C@H]2C)cc1` it was “inactive”; in that of `O=C(C[C@H]1CC[C@@H](NS(=O)(=O)c2ccc(F)cc2)[C@@H](CO)O1)NCc1ccc(Cl)c(Cl)c1`, “inactive”; in that of `Cc1ccc(S(=O)(=O)Nc2ccc3c(c2)C(=O)N([C@H](C)CO)C[C@H](C)[C@@H](CN(C)S(C)(=O)=O)OCCCC[C@@H](C)O3)cc1`, “inactive”.
In the case of `CO[C@@H]1CN(C)C(=O)c2cc(NS(=O)(=O)CC(F)(F)F)ccc2OC[C@@H](C)N(Cc2ccccn2)C[C@@H]1C` it was “inactive”.
In the case of `CCOc1ccc(NC(C)=O)cc1` it was “inactive”; in that of `C[C@@H]1CN([C@@H](C)CO)C(=O)c2cc(NC(=O)Cn3cnnn3)ccc2O[C@H]1CN(C)C(=O)Nc1ccc2c(c1)OCO2`, “inactive”; in that of `C[C@H](CO)N1C[C@H](C)[C@@H](CN(C)Cc2ccc(-c3ccccc3)cc2)Oc2ccc(NC(=O)Nc3ccc4c(c3)OCO4)cc2C1=O`, “inactive”.
For `N=C(N)Nc1nc(=O)c2ccccc2s1`, the cytotoxicity call was “inactive”.
As for `COc1ccc2c3c(n(c2c1)C)[C@@H](CO)N(CC1CCCC1)C[C@]13CCN(CC1)C(=O)Nc1ccccc1`, the entry is “active”.
In the case of `C[C@H]1CN([C@@H](C)CO)C(=O)c2c(c3ccccc3n2C)-c2ccccc2CO[C@@H]1CN(C)S(=O)(=O)c1ccc(Cl)cc1` it was “active”.
